# Sampled rows, rich in hits. Any-hit rate of the full collection: about 1%.
# Y pestis TopoI – Yersinia pestis topoisomerase I inhibitors, primary screen, biochemical, cleavage product accumulation, plate reader, single point | DNA topoisomerase I (Yersinia pestis CO92) | Y. pestis Topo-I cleavage product accumulation | activity, % at 10 µM | 360,000 compounds, 0.064% hits | AID 504884, 2011; in the data active means activity above about 50%, passing the limit was not always enough; inconclusive means no clear call, values can overlap the other calls
# FadD28 FP inh – inhibitors of FadD28 bisubstrate probe binding, primary screen, biochemical, fluorescence polarization, single point. inhibition, % at 12.5 µM. 360,000 compounds, 0.22% hits. AID 588549, 2011; in the data active means inhibition above about 8.5%, passing the limit was not always enough; inconclusive means no clear call, values can overlap the other calls
# TcdB GH inh – TcdB glycohydrolase inhibitors, primary screen, biochemical, single point, plate reader. 350,000 compounds, 0.24% hits. inhibition, % at 9.99 µM. TcdB glycohydrolase enzymatic assay; in the data active means inhibition above about 10%
# MazEF act – activators of E. coli MazEF toxin-antitoxin RNase, primary screen, biochemical, fluorescence, uHTS; activation, % at 20 µM; 350,000 compounds, 0.32% hits; Endoribonuclease toxin MazF (Escherichia coli (strain K12)), P0AE70; FAM/BHQ RNA-DNA oligo cleavage fluorescence, 5 h; in the data active means activation above about 50%
# Mtb BioA inh – M. tuberculosis BioA enzyme inhibitors, primary screen, biochemical, plate reader, single point, HTS; 7,8-diaminopelargonic acid synthase BioA (Mycobacterium tuberculosis); purified M. tuberculosis BioA enzyme; inhibition, % at 9.99 µM; 360,000 compounds, 0.096% hits; AID 602481, 2012; in the data active means inhibition above about 40%; inconclusive means no clear call, values can overlap the other calls
# VHR inh abs – VHR1 phosphatase inhibitors, primary screen, biochemical, absorbance, uHTS. recombinant VHR phosphatase, pNPP absorbance. inhibition, % at 13.3 µM. 290,000 compounds, 0.52% hits; in the data active means inhibition above about 50%
# Numbers stand for hits; . = inactive; ? = inconclusive; / = no result given.
SMILES,Y pestis TopoI,FadD28 FP inh,TcdB GH inh,MazEF act,Mtb BioA inh,VHR inh abs
CC(=O)N1CCC(N(CCCOC(C)C)S(=O)(=O)c2ccc([N+](=O)[O-])cc2)CC1,.,.,.,.,.,53
O=C(Nc1ccc(O)cc1)C1CCCN1S(=O)(=O)c1ccc(F)cc1 (stereo not given),.,.,10.2,.,.,.
Nc1cc(N)nc(SCC(=O)Nc2ccc3c(c2)OCCCO3)n1,.,.,/,.,.,.
COc1ccc(C2C(C#N)=C(N)OC(C(C)(C)C)=C2C#N)cc1OC (stereo not given),.,.,/,.,.,.
NC(N)=NCCCS(=O)(=O)Nc1ccc(Nc2c3ccccc3nc3cc([N+](=O)[O-])ccc23)cc1,.,.,.,50.7,/,/
COc1ccc(S(=O)(=O)N2CCC3(CC2)CN(Cc2ccncc2)[C@H](CO)c2[nH]c4cc(OC)ccc4c23)cc1,/,/,.,/,/,/
N#C/C(=C\c1cn(-c2ccccc2)nc1-c1cc2ccccc2o1)c1nc2ccccc2[nH]1,.,.,/,741,.,.
Cc1ccc(S(=O)(=O)Nc2ccc3c(c2)C(=O)N([C@@H](C)CO)C[C@@H](C)[C@@H](CN(C)Cc2ccc(C(=O)O)cc2)O3)cc1,/,/,.,/,/,/
O=c1c2ccccc2nc(/C=C/c2ccc([N+](=O)[O-])o2)n1-c1ccc(O)cc1,.,.,.,.,/,.
Cc1cccc(NC(=S)N/N=C/c2ccc(Cl)c([N+](=O)[O-])c2)c1,.,.,/,.,.,.
CCc1ccc([C@@H]2CC=C(C(=O)O)CN2S(=O)(=O)c2ccc(C)cc2)cc1,.,.,.,.,.,/
O=C(NCCO)c1ccc2nc(-c3ccco3)c(-c3ccco3)nc2c1,.,13,/,.,.,.
Cc1cc(NC(=O)CSc2ccccn2)cc(NC(=O)CSc2ccccn2)c1,.,.,.,.,.,54
Cc1ccc(S(=O)(=O)Nc2ccc3c(c2)C(=O)N([C@H](C)CO)C[C@H](C)[C@@H](CN(C)S(=O)(=O)c2ccc(C)cc2)OCCCC[C@H](C)O3)cc1,/,/,.,/,.,/
CCNC(=O)[C@@H]1[C@@H](CO)[C@@H]2Cn3c(ccc(-c4cncnc4)c3=O)[C@@H]2N1C(=O)c1ccccc1F,/,/,.,/,.,/
CCN(CC)C(=O)c1ccc2c(c1)C1C=CCC1C(C(=O)O)N2 (stereo not given),.,12,.,.,.,.
Cc1ccc(S(=O)(=O)n2ccc(-c3ccc(OCc4c(F)cccc4Cl)cc3)n2)cc1,.,.,/,.,.,53
C[C@H](CO)N1C[C@H](C)[C@@H](CN(C)Cc2ccc(C(=O)Nc3ccccc3N)cc2)Oc2ccc(NC(=O)c3ccncc3)cc2C1=O,/,/,.,/,/,/
CC(Oc1ccc2c3c(c(=O)oc2c1)CCCC3)C(=O)NCCCn1ccnc1 (stereo not given),.,.,.,.,.,58
Nc1ccc(S(=O)(=O)NCC(=O)OCCOc2ccccc2)cc1[N+](=O)[O-],.,.,.,.,.,/
COc1cccc(/C=C(/C(=O)OCC(N)=O)c2ccccc2)c1,.,.,.,.,/,.
O=C(O)c1ccc2c(c1)C1C=CCC1C(c1ccncc1)N2 (stereo not given),.,.,.,.,.,.
c1ccc(-c2ccc3c(c2)NCCN3)cc1,.,.,.,.,.,52.3
COC(=O)CSc1nc2ccc(C)cc2cc1C#N,.,.,.,901.4,/,.
COCC(=O)Nc1ccc2c(c1)[C@H]1C[C@@H](CC(=O)NC3CCCCC3)O[C@H](CO)[C@H]1O2,/,/,.,/,.,/
SMILES,Y pestis TopoI,FadD28 FP inh,TcdB GH inh,MazEF act,Mtb BioA inh,VHR inh abs
CN(C)C(=O)C[C@@H]1CC[C@@H]2[C@H](COC[C@H](O)CN2S(=O)(=O)c2ccccc2)O1,/,/,.,/,.,/
CN1c2ccc(Br)cc2[C@H]2[C@H](CCN2C(=O)C2CCCCC2)[C@H]1CO,/,/,.,/,.,/
COc1cccc(CN2CC3(CN(C(C)=O)C3)c3c(n(C)c4cc(OC)ccc34)[C@H]2CO)c1,/,/,.,/,/,/
S=C(NCCc1ccccc1)Nc1ncccn1,.,.,10.6,.,.,/
Fc1ccc(-c2nc3ccc(Br)cn3c2Cc2ccccc2)cc1,.,.,12.5,.,.,/
CC1CCC(NC(=O)CCC(=O)N2CC(C)Oc3ccccc32)CC1 (stereo not given),.,.,.,.,.,.
N#C/C(=C\c1cccs1)c1nc2ccccc2[nH]1,.,.,/,.,.,.
COc1cc(Cl)ccc1OCc1cc(C(=O)N2C[C@H]3CC[C@H]2C3)no1,.,.,.,.,.,53
Cc1cccc(-n2c(/C=C/c3ccc([N+](=O)[O-])o3)nc3ccccc3c2=O)c1,.,.,.,90,.,.
O=C(CN1C(=O)NC2(CCCc3ccccc32)C1=O)N1CCN(C(=O)c2ccco2)CC1 (stereo not given),.,.,/,.,.,54
CCOc1ccc(/C=C/C(=O)Nc2ccc(OC)cc2[N+](=O)[O-])cc1,.,.,/,236.8,/,.
CCOC(=O)C1=C(O)c2ccccc2C(=O)/C1=C\c1ccc(C)cc1,.,.,/,151.0,.,.
Cc1ccnc(NS(=O)(=O)c2ccc(NC(=O)COc3ccccc3)cc2)n1,.,.,.,.,/,.
O=S(=O)(c1ccccc1)N1CCN(Cc2nnc(-c3ccccc3)o2)CC1,.,.,10,.,.,/
CN(Cc1c(F)cccc1Cl)C(=O)c1ccc(COc2ccccc2)cc1,54.9,.,.,.,.,.
O=C(c1ccccc1F)N1CC[C@@H]2[C@H](CO)Nc3ccc(-c4ccccc4)cc3[C@@H]21,/,/,.,/,.,/
O=C(NCc1cccc(C(F)(F)F)c1)c1c[nH]c(=O)s1,.,.,.,/,.,/
O=C(COC(=O)C1CCN(S(=O)(=O)c2cccs2)CC1)c1cc2ccccc2o1,.,.,/,60,.,.
C[C@@H]1CN([C@H](C)CO)S(=O)(=O)c2ccc(C#CC3(O)CCCC3)cc2O[C@@H]1CN(C)C(=O)Cc1cccnc1,/,/,.,/,.,/
Cc1ccc(S(=O)(=O)N2CC(CO)=CCC2c2ccccc2)cc1 (stereo not given),/,/,25.5,/,/,/
O=C(NNC(=O)c1cc2cc(Br)ccc2oc1=O)c1ccc(O)cc1O,.,.,/,.,/,60
O=C(COc1ccc(Cl)cc1)Nc1ccccc1Cl,.,.,.,.,.,54
O=[N+]([O-])c1ccc(CP(=O)(c2ccccc2)c2ccccc2)cc1,.,.,.,.,.,56
COCC#Cc1cnc2c(c1)C(=O)N([C@@H](C)CO)C[C@@H](C)[C@@H](CN(C)C(=O)CN1CCOCC1)O2,/,/,.,/,.,/
COc1ccc(N(C(=O)c2cccnc2)S(=O)(=O)c2ccccc2)cc1,.,.,.,.,.,.

# High-throughput results (PubChem BioAssay)
